Most compounds without a hit are left out; they make up all but 20% or so of the library.
Pf growth 48h: P. falciparum growth inhibition at 48 hours (one generation) | P. falciparum luciferase growth in erythrocytes, 48 h | Potency, µM (titrated, usually from 28.7 µM), for the others: at the top dose activity change, negative = inhibition, hits mostly inhibitors | 5.9% of 310,000 active; note: potency is the fitted concentration of half-maximal effect; % is set by controls: 0 for no effect and ±100 for the full control effect
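Erythrocytes infected with P. falciparum carrying an integrated firefly luciferase reporter (2% hematocrit, 0.1% parasitemia final) were exposed to compounds in RPMI 1640 with 0.5% Albumax at 37 C, 5% CO2. Growth inhibition was scored as reduced luminescence.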
Shiga inhibitor: Shiga toxin inhibition; inhibition, % at 38.7 µM; 9.2% of 290,000 active; Vero cells, Shiga toxin protein synthesis inhibition reporter; in the data active = inhibition mostly above about 28%, no sharp cut-off; inactive = mostly below about 43%; note: 0% is about no effect
Pf growth 96h: P. falciparum growth inhibition at 96 hour, primary screen for plastid delayed-death inhibitors | P. falciparum luciferase reporter growth, 96 h | Potency, µM (highest dose often 28.7 µM), for inactives: at the top dose activity change, negative = inhibition, most hits filed as inhibitors | 6.9% of 320,000 active | AID 504834; note: potency is the fitted concentration of half-maximal effect; % is set by controls: 0 for no effect and ±100 for the full control effect
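Luminescence readout: decreased luciferase signal marks inhibited growth of reporter-expressing P. falciparum in infected red cells (2% hematocrit, 0.05% parasitemia final), exposed to compound two generations (96 h, 37 C, 5% CO2).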
Cycloheximide cs: counter-screen hit for Shiga toxin inhibitors, cycloheximide. 12% of 300,000 active. max response, %. AID 2314. cell reporter, cycloheximide protein synthesis inhibition counterscreen; in the data active = max response mostly above about 13%, no sharp cut-off; inactive = mostly below about 14%; note: read at 38.3 µM for the half of the compounds with a filed dose; 0% is about no effect
HCMV inh: inhibitors of human cytomegalovirus. HFF cells, HCMV-luciferase reporter, 72 h; active compounds read low. 4.5% of 410,000 active. activity change, negative = inhibition, % at 57.5 µM. AID 1259415; in the data active = activity change below about -60%; inconclusive = no clear call, values can overlap the other calls; inactive = above about -39%; note: % is set by controls: 0 for no effect and ±100 for the full control effect
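Human foreskin fibroblasts infected with luciferase-reporter HCMV at MOI 1 PFU/cell, compounds at two doses. Luciferase measured 72 h post infection; normalized to buffer-only basal and Salinomycin (10uM) controls.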
An asterisk follows results filed as active; [ ] = dose if it differs, or a comment. Unless noted, calls come from the whole dose curve; as a rule, active = well fitted inhibition curve with a large enough effect; inconclusive = small, poorly fitted or top-dose-only effect, or another doubt; inactive = no such curve, though single readings can be large or run the other way.

`CCOC(=O)C1(Cc2ccc(Cl)cc2)CCN(C(C)Cc2ccc(O)c(OC)c2)CC1` (configuration not stated) gave Pf growth 48h inconclusive, Shiga inhibitor 1.5, Pf growth 96h inconclusive, Cycloheximide cs -3.3 and HCMV inh -63.5*.
CCOc1ccc(CC(=O)N2N=C(C)CC2(O)C(F)(F)F)cc1 (configuration not stated) was read as Pf growth 48h 7.0%, Shiga inhibitor -3.3, Pf growth 96h -7.2%, Cycloheximide cs -2.5 and HCMV inh inconclusive.
`CSc1nnnn1-c1ccc(Cl)cc1` gave Pf growth 48h 14.0%, Shiga inhibitor -5.8, Pf growth 96h inconclusive, Cycloheximide cs 1.4 and HCMV inh -13.7.
`FC(F)(F)c1cccc(CNC(=S)Nc2ccccc2)c1` gave Pf growth 48h inconclusive, Shiga inhibitor 25.9, Pf growth 96h inconclusive, Cycloheximide cs 10.9 and HCMV inh -71.6*.
CCN1CCN(c2oc(-c3ccccc3C)nc2S(=O)(=O)c2ccccc2)CC1 was read as Pf growth 48h inconclusive, Pf growth 96h 9.28µM* and HCMV inh -17.8.
COc1cccc(C(C)(O)c2nc(-c3cnc4ccccc4c3)cs2)c1 (configuration not stated) was read as HCMV inh -62.5*.
For CC(C)(C)NC(=O)c1ccc(Sc2ccccc2)c([N+](=O)[O-])c1 the results were Pf growth 48h 10.4µM*, Shiga inhibitor -7.7, Pf growth 96h inconclusive, Cycloheximide cs 8.8 and HCMV inh 41.7.
For COc1cccc(C(=O)Nc2ccc3nc(SCC(=O)N4CCc5ccccc54)sc3c2)c1 the results were HCMV inh 42.9.
`Cc1cccc2[nH]c(CN(C)C(=O)CC3C(=O)NCCN3CC(C)(C)C)nc12` (configuration not stated) gave Pf growth 48h inconclusive, Shiga inhibitor 10.5, Pf growth 96h 5.0%, Cycloheximide cs -3.2 and HCMV inh -19.4.
CCc1ccc(/C=C2/SC(=S)N(CC(=O)Nc3nc4ccccc4s3)C2=O)cc1 was read as Pf growth 48h 51.5%, Shiga inhibitor 78.0*, Pf growth 96h 201.4%, Cycloheximide cs 21.7* and HCMV inh 52.2.
COc1cc(OC)cc(-c2nnc(SCC(=O)N3CCOCC3)o2)c1 was read as Pf growth 48h 3.7µM*, Shiga inhibitor -4.1, Pf growth 96h 3.3%, Cycloheximide cs -2.9 and HCMV inh 37.4.
`CCCNC(=O)c1c(NC(=O)C2COc3ccccc3O2)sc2c1CCCC2` (configuration not stated) gave Pf growth 48h 4.6%, Shiga inhibitor -8.0, Pf growth 96h 10.4µM*, Cycloheximide cs -2.1 and HCMV inh inconclusive.
For O=C(OCCOc1cccc(Cl)c1)c1cc(S(=O)(=O)N2CCCCC2)ccc1N1CCOCC1 the results were Pf growth 48h inconclusive, Pf growth 96h 13.1µM* and HCMV inh -88.2*.
CC(C)c1ccc(OCCCCCN2CCOCC2)cc1 was read as Pf growth 48h -10.6%[0.00184 µM], Shiga inhibitor 116.4*, Pf growth 96h 34.0%, Cycloheximide cs 53.9* and HCMV inh 63.9.
Screening O=C(NCCN1CCCCC1)Nc1ccc(F)cc1 returned Pf growth 48h 6.9%, Shiga inhibitor -8.2, Pf growth 96h inconclusive, Cycloheximide cs -3.9 and HCMV inh 12.2.
Screening CC1CN(Cc2ccc(C#N)cc2Cl)CC(C)O1 (configuration not stated) returned Pf growth 48h 5.7%, Shiga inhibitor 19.7, Pf growth 96h 0.0%, Cycloheximide cs 10.6 and HCMV inh 16.3.
For O=C(Cn1cc(SCc2ccc(F)cc2)c2ccccc21)N1CCCC1 the results were HCMV inh 19.8.
For O=C(O)c1cccc(NS(=O)(=O)c2cccc(C(=O)Nc3ccccc3[N+](=O)[O-])c2)c1 the results were Pf growth 48h 3.8%, Shiga inhibitor -2.0, Pf growth 96h 127.1%, Cycloheximide cs -3.0 and HCMV inh 2.9.
`Cc1cc(=O)[nH]c(SCC(=O)Nc2ccc3c(c2)CCC3)c1C#N` gave Pf growth 48h -2.7%, Pf growth 96h -0.4% and HCMV inh -76.6*.
For CCOc1cccc(N(C(=O)c2ccco2)C(C(=O)NC2CCCC2)c2cccnc2)c1 (configuration not stated) the results were Pf growth 48h inconclusive, Shiga inhibitor -14.0, Pf growth 96h 32.6%, Cycloheximide cs -1.4 and HCMV inh -27.0.
Screening CN(Cc1cccs1)C(=O)c1ccc(S(=O)(=O)NCc2ccco2)cc1 returned Pf growth 48h -2.4%, Shiga inhibitor 25.6, Pf growth 96h inconclusive, Cycloheximide cs 26.9* and HCMV inh -17.7.
Screening CCN1C(=O)/C(=C/c2ccc(C)s2)NC1=S returned Pf growth 48h 8.3%, Shiga inhibitor 8.3, Cycloheximide cs 17.6 and HCMV inh -23.2.

Assay outcomes as filed in PubChem.
